Measured values published in article PMC4336329 (PLoS ONE, 2015).
The campaign covered roughly 310,000 compounds. About 14,000 (4.5%) showed an effect of 50% or more. The effect is printed as a negative number. This is one part of a sample in which strong results are shown more often than they occur.

molecular target: human ether-à-go-go-related gene (hERG) potassium channel (human, UniProt Q12809); assay: primary screen, population patch clamp on CHO cells stably expressing hERG; higher = less effect of the substance
Sequence (Q12809 whole entry, looked up): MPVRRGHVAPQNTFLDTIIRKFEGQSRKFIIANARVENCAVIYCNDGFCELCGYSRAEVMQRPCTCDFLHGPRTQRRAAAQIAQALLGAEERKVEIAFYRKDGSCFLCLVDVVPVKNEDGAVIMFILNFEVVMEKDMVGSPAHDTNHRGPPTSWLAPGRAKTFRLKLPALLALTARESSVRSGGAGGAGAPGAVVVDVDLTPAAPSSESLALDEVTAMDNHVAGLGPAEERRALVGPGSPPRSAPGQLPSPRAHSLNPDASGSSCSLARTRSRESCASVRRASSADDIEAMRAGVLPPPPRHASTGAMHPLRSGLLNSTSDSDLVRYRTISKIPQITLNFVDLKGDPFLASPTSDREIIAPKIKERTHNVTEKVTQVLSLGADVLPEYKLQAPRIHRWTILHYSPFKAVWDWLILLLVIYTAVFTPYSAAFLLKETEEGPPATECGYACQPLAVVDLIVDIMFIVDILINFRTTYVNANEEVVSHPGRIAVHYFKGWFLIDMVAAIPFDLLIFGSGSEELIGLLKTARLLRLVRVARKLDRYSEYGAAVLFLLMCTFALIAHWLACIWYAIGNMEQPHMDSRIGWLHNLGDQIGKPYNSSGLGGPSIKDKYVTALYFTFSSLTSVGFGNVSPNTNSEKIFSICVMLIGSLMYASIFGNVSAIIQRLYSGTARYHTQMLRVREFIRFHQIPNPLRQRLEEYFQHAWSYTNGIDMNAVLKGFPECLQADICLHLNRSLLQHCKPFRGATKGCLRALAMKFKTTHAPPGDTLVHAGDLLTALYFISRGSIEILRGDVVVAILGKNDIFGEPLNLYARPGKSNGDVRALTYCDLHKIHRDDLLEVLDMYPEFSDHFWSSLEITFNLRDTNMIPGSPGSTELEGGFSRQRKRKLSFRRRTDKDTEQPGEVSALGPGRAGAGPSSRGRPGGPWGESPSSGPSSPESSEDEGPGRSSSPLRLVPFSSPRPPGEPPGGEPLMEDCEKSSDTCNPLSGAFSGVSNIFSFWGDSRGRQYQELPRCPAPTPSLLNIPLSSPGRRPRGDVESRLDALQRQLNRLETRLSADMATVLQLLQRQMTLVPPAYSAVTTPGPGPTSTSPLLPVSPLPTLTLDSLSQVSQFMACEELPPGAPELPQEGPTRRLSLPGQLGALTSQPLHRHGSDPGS
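Also: peak tail current of the secondary pulse compared with the same well before compound.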

Question: CN(c1ccc(OCC(=O)OCC(=O)NCc2ccco2)cc1)S(=O)(=O)c1ccc2ccccc2c1 was tested. Which “hERG current change (%, negative = inhibition) at 10uM” value did it give?
Answer: 2.22%

Question: For COCCn1c(SCC(=O)Nc2ccc(S(N)(=O)=O)cc2)nc2ccccc21, which “hERG current change (%, negative = inhibition) at 10uM” value is on record?
Answer: -32.1%

Question: For CCNC(=O)NC1(C(=O)N2CCC(Cc3ccccc3)CC2)CCCCC1, which “hERG current change (%, negative = inhibition) at 10uM” value is on record?
Answer: 21.7%

Question: With CC(C)(C)n1nc2c(c1NC(=O)c1ccc(F)c(F)c1)CS(=O)(=O)C2 as the compound, how does the “hERG current change (%, negative = inhibition) at 10uM” value read?
Answer: 3.79%

Question: Cc1cc(C)nc(NS(=O)(=O)c2cccs2)c1 was tested. Which “hERG current change (%, negative = inhibition) at 10uM” value did it give?
Answer: 3.36%

Question: Which “hERG current change (%, negative = inhibition) at 10uM” value does the source give for Cn1c(CCN2CCCCC2)nc2cc(NC(=O)NC3CCCCC3)ccc21 here?
Answer: 0.766%

Question: Cc1cccc(OCC(=O)N2CCC(N3CCCCCC3)CC2)c1 was tested. Which “hERG current change (%, negative = inhibition) at 10uM” value did it give?
Answer: -11.2%

Question: With CCN(C(=O)[C@@H]1CCCN1C(=O)c1cccs1)c1nc2cc(Cl)ccc2s1 as the compound, how does the “hERG current change (%, negative = inhibition) at 10uM” value read?
Answer: -36%

Question: For O=C(OCc1ccc([N+](=O)[O-])cc1)c1cc(S(=O)(=O)N2CCCCC2)ccc1N1CCOCC1, which “hERG current change (%, negative = inhibition) at 10uM” value is on record?
Answer: -75.9%

Question: O=C(CN1CCN(CC(=O)Nc2ccc(-c3ccccc3)cc2)CC1)Nc1ccc(F)cc1 was tested. Which “hERG current change (%, negative = inhibition) at 10uM” value did it give?
Answer: -66.2%

Question: CCOC(=O)c1cnc2c(Cl)cccc2c1NCCCN1CCOCC1 was tested. Which “hERG current change (%, negative = inhibition) at 10uM” value did it give?
Answer: -44.7%

Question: How did the “hERG current change (%, negative = inhibition) at 10uM” value turn out when COc1ccccc1OCC(O)CN1CCOCC1 (stereo not drawn) was run?
Answer: 15.2%

Question: O=C(CCCNS(=O)(=O)c1cccc2nsnc12)NCCc1ccccc1 was tested. Which “hERG current change (%, negative = inhibition) at 10uM” value did it give?
Answer: 5.61%

Question: How did the “hERG current change (%, negative = inhibition) at 10uM” value turn out when C/C(=N\O)c1ccc2c3ccccc3n(C)c2c1 was run?
Answer: 25.3%

Question: For CCN(CC)c1ccc(CNc2nc3ccccc3n2CCN2CCOCC2)cc1, which “hERG current change (%, negative = inhibition) at 10uM” value is on record?
Answer: -79.5%

Question: How did the “hERG current change (%, negative = inhibition) at 10uM” value turn out when O=C(O)c1c(C(=O)O)c(-c2ccc(Br)cc2)n2c1CSC2 was run?
Answer: 15%

Question: How did the “hERG current change (%, negative = inhibition) at 10uM” value turn out when CCN(CC(=O)NCc1ccc(Cl)cc1)C(=O)CSCC(=O)Nc1ccc(C)cc1 was run?
Answer: -77.9%

Question: With CCOC(=O)Cn1c(S(=O)(=O)Cc2ccccc2Cl)nc(-c2ccccc2)c1-c1ccccc1 as the compound, how does the “hERG current change (%, negative = inhibition) at 10uM” value read?
Answer: -6.2%

Question: Which “hERG current change (%, negative = inhibition) at 10uM” value does the source give for Cc1ccc(C)c(-n2cc(CN3CCN(C(=O)c4ncn[nH]4)CC3)c(-c3ccccc3)n2)c1 here?
Answer: -30.7%

Question: With CC(C)C[C@H](NC(=O)c1nc[nH]c1C(=O)NC1CCN(C(=O)OC(C)(C)C)CC1)C(=O)OCc1ccccc1 as the compound, how does the “hERG current change (%, negative = inhibition) at 10uM” value read?
Answer: 3.48%

Question: With CCC(CC)NC(=O)c1nn(Cc2ccccc2)c(=O)c2ccccc12 as the compound, how does the “hERG current change (%, negative = inhibition) at 10uM” value read?
Answer: 10.9%

Question: With Cc1cc(NS(=O)(=O)c2ccc(NC(=O)CSc3nnc(-c4ccco4)n3C)cc2)nc(C)n1 as the compound, how does the “hERG current change (%, negative = inhibition) at 10uM” value read?
Answer: 5.75%

Question: For CCOC(=O)N1CCN(C(=O)c2ccc(CNS(=O)(=O)c3ccc(OC)cc3)cc2)CC1, which “hERG current change (%, negative = inhibition) at 10uM” value is on record?
Answer: -4.84%

Question: How did the “hERG current change (%, negative = inhibition) at 10uM” value turn out when COc1ccc(-n2cnnc2SCC(=O)Nc2cccnc2Cl)cc1 was run?
Answer: -18.7%

Question: With COc1ccc(CN(C(=O)CN2C(=O)NC3(CCC(C)CC3)C2=O)C(C)Cc2cccs2)cc1 (stereo not drawn) as the compound, how does the “hERG current change (%, negative = inhibition) at 10uM” value read?
Answer: -68.7%

Question: Cc1cc[n+](CC[n+]2ccc(C)cc2)cc1.[Br-] was tested. Which “hERG current change (%, negative = inhibition) at 10uM” value did it give?
Answer: 16.7%

Question: For O=C(NC(=S)NN1CCCCC1c1cccnc1)c1ccc(Cl)cc1Cl (stereo not drawn), which “hERG current change (%, negative = inhibition) at 10uM” value is on record?
Answer: -6.98%

Question: With CN(CC(=O)Nc1ccc(C#N)cc1)Cc1ccc(Cl)cc1Cl as the compound, how does the “hERG current change (%, negative = inhibition) at 10uM” value read?
Answer: -66.8%

Question: With O=C1C(=O)N(CCCN2CCOCC2)C(c2ccc(F)cc2)/C1=C(/O)c1ccccc1 (stereo not drawn) as the compound, how does the “hERG current change (%, negative = inhibition) at 10uM” value read?
Answer: 23%

Question: Which “hERG current change (%, negative = inhibition) at 10uM” value does the source give for CCN(CC)CCn1c(C)nc2ccccc21.Cl here?
Answer: -9.07%

Question: With CC1=C(C/C=C(\C)CCCC(C)CCCC(C)CCCC(C)C)C(=O)c2ccccc2C1=O (stereo not drawn) as the compound, how does the “hERG current change (%, negative = inhibition) at 10uM” value read?
Answer: 25.4%

Question: For Cc1cc(C(F)(F)F)nc(SCc2ccc(C(=O)O)o2)n1, which “hERG current change (%, negative = inhibition) at 10uM” value is on record?
Answer: -2.51%

Question: For COc1cc(C(=O)N2CCC(n3c(C)nc4cc(F)ccc43)CC2)cc(OC)c1OC, which “hERG current change (%, negative = inhibition) at 10uM” value is on record?
Answer: -8.07%

Question: CS(=O)(=O)N(CC(=O)N1CCN(Cc2ccccc2)CC1)c1ccccc1F was tested. Which “hERG current change (%, negative = inhibition) at 10uM” value did it give?
Answer: -5.93%

Question: Which “hERG current change (%, negative = inhibition) at 10uM” value does the source give for CCn1cc(CN2CCC(C(=O)Nc3cccc(-c4cccc(Cl)c4)c3)CC2)c(C)n1 here?
Answer: -78.9%

Question: For CC(=O)Oc1cc2c(cc1Cl)C(c1cccs1)CC1(CC(C)(C)NC(=S)N1)O2 (stereo not drawn), which “hERG current change (%, negative = inhibition) at 10uM” value is on record?
Answer: 9.77%

Question: With CCOC(=O)c1ccccc1NC(=S)N1CCN(C2CCCCC2)CC1 as the compound, how does the “hERG current change (%, negative = inhibition) at 10uM” value read?
Answer: -62.3%

Question: Which “hERG current change (%, negative = inhibition) at 10uM” value does the source give for COc1ccc(OCCn2c(N)nc3ccccc32)cc1 here?
Answer: -67.4%

Question: With CCN(Cc1cnn(C)c1)Cc1nc(C(c2ccccc2)c2ccccc2)no1 as the compound, how does the “hERG current change (%, negative = inhibition) at 10uM” value read?
Answer: -18.2%

Question: Which “hERG current change (%, negative = inhibition) at 10uM” value does the source give for CCC(C(=O)Nc1ccccc1)c1ccccc1 (stereo not drawn) here?
Answer: 7.86%

Question: Cc1ccc(C(=O)N/C(=C\c2cccs2)C(=O)NCCCn2ccnc2)cc1C was tested. Which “hERG current change (%, negative = inhibition) at 10uM” value did it give?
Answer: -61%

Question: Cc1ccc(NC(=O)c2ccccc2NC(=O)c2cccs2)cc1 was tested. Which “hERG current change (%, negative = inhibition) at 10uM” value did it give?
Answer: 20.1%
